{"source": "PubChem BioAssay AID1159580", "about": "(chemical genetic matrix, 2015)", "assay": "chemical genetic growth profiling, strain panel (AID 1159580);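 note: tested at 20 µM; growth read once vehicle control cultures reached saturation at 30 °C; 1 = growth at the plate median or of vehicle wells; lower values mean less growth of the strain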", "conditions": "S. cerevisiae deletion strains, growth OD", "note": "Values joined by “and” are separate entries in the source; they are usually repeats but may differ in a detail not shown here. Equal entries are not always repeated. About 2,000 (36%) of roughly 5,500 compounds were called active. Roughly 18% stayed inconclusive and do not appear here. Some of the results follow. A number with no mark means an inactive call. Cut-off read from the data, not from the text of the source: active = normalized growth mostly below about 0.91 (no sharp cut-off); inconclusive = no clear call, values can overlap the other calls; inactive = mostly above about 0.92."}
{"smiles": "CNCCC=C1c2ccccc2CCc2ccccc21", "values": [{"measurement": "normalized growth", "setting": "locus YAL013W, strain DEP1, hits give low values", "result": 1.01}, {"measurement": "normalized growth", "setting": "locus YAL021C, strain ccr4, hits give low values", "result": 0.919}, {"measurement": "normalized growth", "setting": "locus YAL026C, strain drs2, hits give low values", "result": "0.854 (active)"}, {"measurement": "normalized growth", "setting": "locus YAL030W, strain snc1, hits give low values", "result": 0.975}, {"measurement": "normalized growth", "setting": "locus YAL040C, strain CLN3, hits give low values", "result": 1.01}, {"measurement": "normalized growth", "setting": "locus YBL061C, strain skt5, hits give low values", "result": 0.983}, {"measurement": "normalized growth", "setting": "locus YBR009C, strain hhf1, hits give low values", "result": 0.989}, {"measurement": "normalized growth", "setting": "locus YBR021W, strain FUR4, hits give low values", "result": 1.02}, {"measurement": "normalized growth", "setting": "locus YBR023C, strain chs3, hits give low values", "result": 0.956}, {"measurement": "normalized growth", "setting": "locus YBR171W, strain sec66, hits give low values", "result": 0.952}, {"measurement": "normalized growth", "setting": "locus YBR229C, strain ROT2, hits give low values", "result": 1.01}, {"measurement": "normalized growth", "setting": "locus YBR231C, strain swc5, hits give low values", "result": 0.996}, {"measurement": "normalized growth", "setting": "locus YBR279W, strain paf1, hits give low values", "result": 0.971}, {"measurement": "normalized growth", "setting": "locus YCL011C, strain gbp2, hits give low values", "result": 0.965}, {"measurement": "normalized growth", "setting": "locus YCL016C, strain dcc1, hits give low values", "result": 0.946}, {"measurement": "normalized growth", "setting": "locus YCL029C, strain bik1, hits give low values", "result": 1.04}, {"measurement": "normalized growth", "setting": "locus YCL061C, strain MRC1 (second series), hits give low values", "result": 0.998}, {"measurement": "normalized growth", "setting": "locus YCL061C, strain MRC1, hits give low values", "result": 0.981}, {"measurement": "normalized growth", "setting": "locus YCL069W, strain vba3, hits give low values", "result": 0.976}, {"measurement": "normalized growth", "setting": "locus YCR088W, strain abp1, hits give low values", "result": 0.978}, {"measurement": "normalized growth", "setting": "locus YDL005C, strain med2, hits give low values", "result": 0.955}, {"measurement": "normalized growth", "setting": "locus YDL035C, strain GPR1, hits give low values", "result": 1}, {"measurement": "normalized growth", "setting": "locus YDL040C, strain nat1, hits give low values", "result": 0.974}, {"measurement": "normalized growth", "setting": "locus YDL074C, strain BRE1, hits give low values", "result": 1.03}, {"measurement": "normalized growth", "setting": "locus YDL101C, strain DUN1, hits give low values", "result": 1.02}, {"measurement": "normalized growth", "setting": "locus YDL134C, strain PPH21, hits give low values", "result": 1.01}, {"measurement": "normalized growth", "setting": "locus YDL185W, strain tfp1, hits give low values", "result": 1.02}, {"measurement": "normalized growth", "setting": "locus YDL192W, strain arf1, hits give low values", "result": 1.02}, {"measurement": "normalized growth", "setting": "locus YDR001C, strain nth1, hits give low values", "result": 0.986}, {"measurement": "normalized growth", "setting": "locus YDR069C, strain doa4, hits give low values", "result": 0.929}, {"measurement": "normalized growth", "setting": "locus YDR101C, strain arx1, hits give low values", "result": 1.03}, {"measurement": "normalized growth", "setting": "locus YDR137W, strain rgp1, hits give low values", "result": 1.1}, {"measurement": "normalized growth", "setting": "locus YDR150W, strain NUM1, hits give low values", "result": "1.01 and 1"}, {"measurement": "normalized growth", "setting": "locus YDR159W, strain sac3, hits give low values", "result": 0.955}, {"measurement": "normalized growth", "setting": "locus YDR162C, strain NBP2, hits give low values", "result": 1}, {"measurement": "normalized growth", "setting": "locus YDR195W, strain ref2", "result": 1}, {"measurement": "normalized growth", "setting": "locus YDR297W, strain sur2, hits give low values", "result": 0.99}, {"measurement": "normalized growth", "setting": "locus YDR318W, strain mcm21, hits give low values", "result": 1.03}, {"measurement": "normalized growth", "setting": "locus YDR334W, strain swr1, hits give low values", "result": 0.957}, {"measurement": "normalized growth", "setting": "locus YDR335W, strain msn5, hits give low values", "result": 0.963}, {"measurement": "normalized growth", "setting": "locus YDR363W, strain ESC2, hits give low values", "result": 0.951}, {"measurement": "normalized growth", "setting": "locus YDR388W, hits give low values", "result": 1.02}, {"measurement": "normalized growth", "setting": "locus YDR392W, strain spt3, hits give low values", "result": 0.939}, {"measurement": "normalized growth", "setting": "locus YDR502C, strain sam2, hits give low values", "result": 1.03}, {"measurement": "normalized growth", "setting": "locus YEL003W, strain gim4, hits give low values", "result": 0.972}, {"measurement": "normalized growth", "setting": "locus YEL037C, strain rad23, hits give low values", "result": 0.967}, {"measurement": "normalized growth", "setting": "locus YEL061C, strain CIN8 (second series), hits give low values", "result": 0.972}, {"measurement": "normalized growth", "setting": "locus YEL061C, strain CIN8, hits give low values", "result": 1.01}, {"measurement": "normalized growth", "setting": "locus YER002W, strain NOP16, hits give low values", "result": 1.03}, {"measurement": "normalized growth", "setting": "locus YER015W, strain faa2, hits give low values", "result": 0.978}, {"measurement": "normalized growth", "setting": "locus YER016W, strain bim1, hits give low values", "result": 0.97}, {"measurement": "normalized growth", "setting": "locus YER110C, hits give low values", "result": 1.01}, {"measurement": "normalized growth", "setting": "locus YER111C, strain swi4, hits give low values", "result": 0.953}, {"measurement": "normalized growth", "setting": "locus YER155C, strain BEM2 (second series), hits give low values", "result": 0.917}, {"measurement": "normalized growth", "setting": "locus YER155C, strain BEM2, hits give low values", "result": 1}, {"measurement": "normalized growth", "setting": "locus YER167W, strain BCK2, hits give low values", "result": 1}, {"measurement": "normalized growth", "setting": "locus YFR010W, strain ubp6, hits give low values", "result": 0.958}, {"measurement": "normalized growth", "setting": "locus YGL078C, strain dbp3, hits give low values", "result": 1.01}, {"measurement": "normalized growth", "setting": "locus YGL086W, strain mad1, hits give low values", "result": 1.01}, {"measurement": "normalized growth", "setting": "locus YGL167C, strain pmr1, hits give low values", "result": 0.971}, {"measurement": "normalized growth", "setting": "locus YGL173C, strain kem1, hits give low values", "result": 0.968}, {"measurement": "normalized growth", "setting": "locus YGL227W, strain vid30, hits give low values", "result": 0.966}, {"measurement": "normalized growth", "setting": "locus YGL240W, strain doc1, hits give low values", "result": 1.01}, {"measurement": "normalized growth", "setting": "locus YGL248W, strain PDE1, hits give low values", "result": 1.01}, {"measurement": "normalized growth", "setting": "locus YGL253W, strain hxk2, hits give low values", "result": 0.981}, {"measurement": "normalized growth", "setting": "locus YGR078C, strain PAC10, hits give low values", "result": "1.03 and 0.991"}, {"measurement": "normalized growth", "setting": "locus YGR135W, strain pre9, hits give low values", "result": 1.02}, {"measurement": "normalized growth", "setting": "locus YGR229C, strain SMI1, hits give low values", "result": "1.03 and 0.97"}, {"measurement": "normalized growth", "setting": "locus YGR252W, strain gcn5, hits give low values", "result": 1.14}, {"measurement": "normalized growth", "setting": "locus YHR013C, strain ard1, hits give low values", "result": 0.885}, {"measurement": "normalized growth", "setting": "locus YHR027C, strain rpn1, hits give low values", "result": 0.978}, {"measurement": "normalized growth", "setting": "locus YHR030C, strain SLT2, hits give low values", "result": "1.01 and 0.966"}, {"measurement": "normalized growth", "setting": "locus YHR079C, strain IRE1 (second series), hits give low values", "result": 1.03}, {"measurement": "normalized growth", "setting": "locus YHR079C, strain IRE1, hits give low values", "result": 0.974}, {"measurement": "normalized growth", "setting": "locus YHR094C, strain hxt1, hits give low values", "result": 1.01}, {"measurement": "normalized growth", "setting": "locus YHR129C, strain ARP1, hits give low values", "result": 1.01}, {"measurement": "normalized growth", "setting": "locus YHR142W, strain chs7, hits give low values", "result": 0.961}, {"measurement": "normalized growth", "setting": "locus YHR200W, strain rpn10, hits give low values", "result": 1.02}, {"measurement": "normalized growth", "setting": "locus YIL066C, strain RNR3, hits give low values", "result": 1.02}, {"measurement": "normalized growth", "setting": "locus YIL073C, strain SPO22, hits give low values", "result": 1.09}, {"measurement": "normalized growth", "setting": "locus YIL125W, strain kgd1, hits give low values", "result": 1.01}, {"measurement": "normalized growth", "setting": "locus YIR030C, strain dcg1, hits give low values", "result": 1.02}, {"measurement": "normalized growth", "setting": "locus YJL092W, strain hpr5, hits give low values", "result": 0.991}, {"measurement": "normalized growth", "setting": "locus YJL095W, strain BCK1 (second series), hits give low values", "result": 0.965}, {"measurement": "normalized growth", "setting": "locus YJL095W, strain BCK1, hits give low values", "result": "1.01 and 0.961"}, {"measurement": "normalized growth", "setting": "locus YJL115W, strain asf1, hits give low values", "result": 0.961}, {"measurement": "normalized growth", "setting": "locus YJL129C, strain trk1, hits give low values", "result": 0.978}, {"measurement": "normalized growth", "setting": "locus YJL134W, strain LCB3, hits give low values", "result": 1.01}, {"measurement": "normalized growth", "setting": "locus YJL154C, strain vps35, hits give low values", "result": 0.973}, {"measurement": "normalized growth", "setting": "locus YJL164C, strain tpk1, hits give low values", "result": 0.978}, {"measurement": "normalized growth", "setting": "locus YJL166W, strain qcr8, hits give low values", "result": 0.989}, {"measurement": "normalized growth", "setting": "locus YJL168C, strain set2, hits give low values", "result": 1.01}, {"measurement": "normalized growth", "setting": "locus YJL187C, strain SWE1 (second series), hits give low values", "result": 1.02}, {"measurement": "normalized growth", "setting": "locus YJR043C, strain POL32, hits give low values", "result": 1.02}, {"measurement": "normalized growth", "setting": "locus YJR066W, strain TOR1, hits give low values", "result": 0.923}]}
